In ChEMBL document CHEMBL4513216, “Probing the Open Global Health Chemical Diversity Library for Multistage-Active Starting Points for Next-Generation Antimalarials” (ACS Infect Dis, 2020) one finds INHIBITION data, which are given here for 51 compounds.

The whole screen tested about 65,000 compounds, of which about 2,100 (3.2%) showed an effect of 50% or more. The median lay at about -52%. Only a selection was taken, and strong results are over-represented in it overall.

This assay concerns Plasmodium falciparum. In words: Screen against P. falciparum Asexual Blood Stage (ABS), at 5uM. The conditions noted are these: tested at 5 uM. In kind it is functional, Dd2.
As for `CC(=O)N1CCN(Cc2ccncc2)CC2(CC(=O)N(C)C2)C1` (stereo unspecified), the INHIBITION was determined as -18.8%. The result for `CC(C)CN1CCC2(CCCNC2)C1=O` (stereo unspecified) reads 10.8%; that for `CC(C)c1ccccc1OCCNC(=O)N1CCC2(CC1)OCCO2`, -63.2%. With `C[C@@H]1C[C@H]2CN(Cc3nccs3)C[C@H]2O1` the figure was -77.8%; with `Cn1cc(N2C(=O)CC[C@@H]3[C@H]2CCN3Cc2ccncc2)cn1`, -123%. Consider `CN(C)[C@@H]1CN(C(=O)Cc2cccc(F)c2)[C@@H]2CCCO[C@H]12`, for which the INHIBITION is on record as 24.8%. For the compound `CC1=NOC2(CCN(Cc3c[nH]c4ccccc34)CC2)C1`, the INHIBITION stood at -17.9%.

For `Cc1ccc(Sc2ccc(CN3CCC4(CCCNC4=O)C3)o2)cc1` (stereo unspecified), the INHIBITION amounted to 73.1%. The result for `Cc1noc(C)c1CN1CC[C@@H]2O[C@@H](COCC(C)C)CC[C@@H]21` reads -49.5%; that for `Cc1c(C(=O)N2CCC(N3CCCCC3)CC2)n(C)c2ccc(Cl)cc12`, 88%.

For the compound `CCCc1nc(N2CCCC3(CCNC3)C2)c2cnn(C)c2n1` (stereo unspecified), the INHIBITION was -53.5%. As to `Cc1cc(C)n(CCCn2cncc2-c2ccc3c(c2)CC(C)N3C)n1` (stereo unspecified), the INHIBITION is on record as 87.4%. With `O=S(=O)(C1CC1)N1CCC2(CC1)CN(Cc1ccccn1)CCO2` the figure was -110%; with `CC(C)NC1CC2(CCNCC2)c2cc(F)ccc21` (stereo unspecified), 11.4%; with `CC(C)N1[C@H](CN2CCCC2)C[C@@H]2CN(Cc3ccoc3)CC[C@@H]21`, 76.2%. With `COCCn1c(C(=O)NC(C(N)=O)C(C)C)cc2ccccc21` (stereo unspecified) the figure was -92%. The result for `CCCc1cc(N2CCC(NCCc3ccc(O)cc3)CC2)nc(C)n1` reads 82.1%; that for `Cc1cccc(CN2CC[C@H]3C[C@H](C)O[C@@H]3C2)n1`, -37.4%. Turning to `Cc1c(-c2ccccc2)nc2c(c(C)c(C)n2CCN(C)C)c1N`, the INHIBITION is reported as 80.1%.

In the case of `CCOC(=O)N1CC2(CCNCC2)c2cc(Cl)ccc21`, the INHIBITION is 78%. The result for `Cc1c(C(C)NC2CCN(C(C)C)CC2)cnn1-c1ccc(F)cc1F` (stereo unspecified) reads 79.9%. With `Cc1nc(CN2CCC3(C2)CN(C(=O)c2conc2C)C3)cs1` the figure was -65.1%; with `CCn1ccnc1CN1CCCN(C(=O)Cc2csc(C)n2)CC1`, -15.3%; with `CC(Cn1cncn1)NCc1n[nH]c2c1CCCCC2` (stereo unspecified), -49.3%. The result for `Fc1ccc(CN2CCO[C@H]3[C@H](Oc4ccccn4)CC[C@@H]32)cc1` reads -29%; that for `Cc1nc(CN2C[C@@H]3OCCN(c4ncc(F)cn4)[C@@H]3C2)cs1`, 52%. Consider `CCC(C)N(Cc1ccc(C)cc1)Cc1c[nH]c(C)n1` (stereo unspecified), for which the INHIBITION is reported as 77.5%. With `O=C(c1ccc(F)c(Cl)c1)N1C[C@H]2CC[C@@H](C1)N(Cc1ccccc1)C2` the figure was 74.1%; with `CC(C)c1nccc([C@H]2C[C@@H]3CCN(Cc4ccco4)C[C@H]3O2)n1`, -19.7%. The result for `Cc1cnc(N2CC[C@H]3[C@H](C[C@@H](CN(C)C)N3C)C2)nc1` reads -51.8%; that for `CC(C)CNC(=O)N1C[C@@H]2CCCN[C@@H]2C1`, -5.1%; that for `Cc1ncc(CN2CCN(C(=O)N(C)C)[C@@H]3CS(=O)(=O)C[C@@H]32)cn1`, -106%.

`c1ccc(N2CCC3(COCCN(Cc4cccs4)C3)C2)nc1` (stereo unspecified): the INHIBITION is 37.5%. Consider `CCn1ccnc1CN1CCCN(C(=O)Cc2ccc(C)nc2)CC1`, for which the INHIBITION is -85.3%.

As for `O=C(c1ccco1)N1CC2(CCNCC2)c2cc(Cl)ccc21`, the INHIBITION was found to be 76.1%.

`Cc1ccc(N2C[C@@H]3CN(Cc4csc(C)n4)CCO[C@@H]3C2)nn1`: the INHIBITION is reported as -106%.

Turning to `Cn1cc(N2CC[C@@H]3CN(Cc4ccncc4)C[C@H]3C2=O)cn1`, the INHIBITION is listed as -102%. For `O=C1N(Cc2cccc(Cl)c2)CCC12CCCNC2` (stereo unspecified), the INHIBITION is 80.7%. The result for `CN(C)c1nccc(N2CCO[C@H]3CN(Cc4ccsc4)C[C@H]32)n1` reads 69.7%; that for `O=C(c1cnn2c1OCCC2)N1CCC2(CC1)OCCO2`, -54.5%. With `CCOCC(O)CN1CCN(C(=O)Cc2cccc(C)c2)CC1` (stereo unspecified) the figure was 59.6%; with `O=C(N1CCCO1)[C@@]12CCO[C@@H]1CCN(Cc1ccccn1)C2`, -110%; with `CN(C)C(=O)CN1C[C@H]2CC[C@@H](C1)N(Cc1c(Cl)cncc1Cl)C2`, -33.6%. Turning to `O=C1C[C@@H]2[C@H](CCN2Cc2ccccn2)N1Cc1ccncc1`, the INHIBITION is on record as 19.2%. The result for `CCN1CCN(c2ccc(F)cc2C(C)NCc2cscn2)CC1` (stereo unspecified) reads 81.1%; that for `CCn1cncc1CN1CCN(CC2(c3ccc(C)cc3)CC2)CC1`, 70%. With `COc1cc2nc(NCc3ccc(C)nc3)nc(N)c2cc1OC` the figure was 90.6%; with `Cc1cc(CC(=O)N2CCN(CC3CC3)[C@@H]3CS(=O)(=O)C[C@@H]32)ccc1F`, -75.7%; with `CN1CCCCC1c1ncc2c(n1)CCN(Cc1ccc(F)cc1)C2` (stereo unspecified), 86.4%. With `CC(Cn1cccn1)NCCS(=O)(=O)c1ccccc1` (stereo unspecified), the INHIBITION was -87.3%.

As for `COCCN1C[C@@H]2[C@@H](OC)CCN(C(=O)Cc3ccsc3)[C@@H]2C1`, the INHIBITION is on record as 19.2%.
